Sampled rows, rich in hits. Any-hit rate of the full collection: about 7.4%.
HEK293 viab = reduces viability of HEK-293 SNCA reporter cells; HEK-293-SNCA-luc viability, GF-AFC fluorescence, 24 h; Potency, µM (doses to about 57.1 µM), for the others: at the highest dose activity change, negative = cytotoxicity, actives largely listed as cytotoxic; hit rate 0.12% among 150,000; AID 1671193;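 also: 0% = DMSO-treated cells and -100% = medium-only wells without cells; nearly all actives have a fitted effect of over 30% in size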
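HEK-293-SNCA-luc cells (1500/well) plated 24 h, then exposed 24 h to a dilution series; GF-AFC added 30 min at 37C, fluorescence 405/540 nm; normalised to medium-only and DMSO wells, Hill fit.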
hNpr1 antagonist = human Npr1 receptor antagonism | P16066 | HEK293 hNpr1 GloSensor cGMP, ANP-stimulated luminescence | Potency, µM (doses to about 46.3 µM), for the others: top-dose activity change, negative = inhibition, most hits filed as inhibitors | hit rate 1.6% among 76,000; calls by dose curve; also: nearly all actives have a fitted effect of over 60% in size
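Compound pre-incubated 30 min at room temperature on GloSensor-loaded HEK293 cells stably carrying hNpr1 and the pGS-40F cGMP biosensor. Stimulation uses hNppA at 0.1 nM final; luminescence is taken at baseline and 20 min post-agonist.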
3T3 cytotox = cytotoxic compounds in NIH 3T3 cells. NIH 3T3 viability, CellTiter-Glo ATP luminescence, 48-72 h. Potency, µM (titrated, usually from 96.7 µM), inactives show at the highest dose activity change, negative = cytotoxicity, most hits filed as inhibitors. hit rate 4.3% among 94,000. AID 1345082; also: nearly all actives have a fitted effect of over 55% in size
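Luminescent ATP readout (CellTiter-Glo, 10 min RT) after 48 or 72 hr compound exposure of NIH 3T3 cells seeded at 400 cells/well in 1536-well format; quantitative HTS.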
HEK293 tox = HEK 293 cell cytotoxicity | HEK 293 viability, ATP luminescence (CellTiter-Glo), 48-72 h | Potency, µM (titrated, usually from 115 µM), for inactives: top-dose activity change, negative = cytotoxicity, hits mostly inhibitors | hit rate 6.6% among 94,000 | AID 1345083; also: nearly all actives have a fitted effect of over 60% in size
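HEK 293 cells at 250 cells/well were exposed to compounds by pintool transfer for 48 or 72 hr at 37 degree Celsius, 5% CO2. Viability was read as ATP-coupled luminescence with CellTiter-Glo after 10 min at room temperature.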
SNCA expr inhib = inhibitors of alpha-synuclein (SNCA) gene expression; HEK-293 SNCA-luciferase knock-in, luminescence, 24 h; Potency, µM (doses to about 57.2 µM), without a hit: at the highest dose activity change, negative = inhibition, actives largely listed as inhibitors; hit rate 0.17% among 140,000; AID 1671194;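 also: plate controls were DMSO cells for no effect and cell-free wells for full effect; nearly all actives have a fitted effect of over 45% in size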
Luciferase inh = blocks purified firefly luciferase enzyme activity | purified P. pyralis luciferase, luminescence, biochemical | Potency, µM (series often up to 115 µM), actives largely listed as inhibitors | hit rate 2.5% among 76,000 | AID 1347043; also: nearly all actives have a fitted effect of over 65% in size
Target sequence (P08659 whole entry, looked up): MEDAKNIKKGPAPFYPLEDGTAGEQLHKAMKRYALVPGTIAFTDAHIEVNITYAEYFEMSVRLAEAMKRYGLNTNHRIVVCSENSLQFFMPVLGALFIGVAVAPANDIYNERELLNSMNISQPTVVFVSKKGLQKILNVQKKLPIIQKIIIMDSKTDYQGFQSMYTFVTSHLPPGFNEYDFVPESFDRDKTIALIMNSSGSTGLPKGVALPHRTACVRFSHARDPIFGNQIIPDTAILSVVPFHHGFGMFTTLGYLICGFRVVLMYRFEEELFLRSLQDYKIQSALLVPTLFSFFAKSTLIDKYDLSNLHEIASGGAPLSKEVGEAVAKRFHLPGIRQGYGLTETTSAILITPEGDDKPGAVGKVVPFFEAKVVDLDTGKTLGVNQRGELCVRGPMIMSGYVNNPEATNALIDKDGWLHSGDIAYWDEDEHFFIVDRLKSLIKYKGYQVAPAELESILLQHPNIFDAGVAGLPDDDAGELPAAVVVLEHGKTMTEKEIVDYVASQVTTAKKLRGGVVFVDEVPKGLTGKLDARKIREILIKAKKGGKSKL
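FLuc 10nM, D-luciferin 10uM, ATP 10uM, Mg acetate 10mM, Tris acetate pH 7.5, Tween/BSA; cpd qHTS; enzyme added last; CCD luminescence.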
The depositor's hits bear a star; i = inactive; u = inconclusive; x = no result given; ! = a repeat was not active; [ ] = another dose, or the depositor's remark. Unless noted, calls follow the shape of the dose curve; as a rule, active = well fitted curve in the direction sought with a large enough effect; inconclusive = small, poorly fitted or top-dose-only effect, or another doubt; inactive = no such curve, though single readings can be large; an effect the other way counts as inactive or inconclusive. Unless noted, % is scaled to controls: 0 for no effect and ±100 for the full control effect; potency is read from the fitted curve at half-maximal effect.

SMILES	HEK293 viab	hNpr1 antagonist	3T3 cytotox	HEK293 tox	SNCA expr inhib	Luciferase inh
Cc1c(CN2CCCC(C(=O)Nc3cccc(-c4cc5ccccc5[nH]4)c3)C2)cnn1C (stereo not given)	u	-25.0%	8.91µM*	20µM*	u	i
CCN1CC(c2ccccc2)CC2(CCN(C(=O)c3cnc(C)nc3)CC2)C1 (stereo not given)	-1.4%	-2.1%	-3.6%	-13.7%	-8.5%	i
COc1cccc(N2C(=O)NC(=NC3CCCCC3)C23CCN(C(=O)c2ccc(C)cc2)C3)c1 (stereo not given)	0.3%	x	-6.3%	i	-6.5%	x
CCn1c(CN(C)C)nnc1C1CCN(Cc2cnc(N(C)C)s2)CC1	8.3%	1.4%	0.0%	-11.7%	10.0%	i
O=C1CC2(CCN(C(=O)C3CCN(C(=O)Cc4cccc(Cl)c4)CC3)CC2)Oc2ccccc2N1	-9.3%	x	u	39.8µM*	-25.9%	x
O=C1Cc2c(-c3ccc(F)cc3F)n[nH]c2CN1CC1CC1	-4.9%[87.6 µM]	-19.8%[70.6 µM]	u	u	8.8%[87.6 µM]	i
CC(=O)c1ccc(NC(=O)c2cc3n(n2)CC(c2ccc(Br)cc2)OC3)cc1 (stereo not given)	8.3%	u	-13.4%	u	-7.2%	i
COc1cc(Nc2ncc(F)c(Nc3ccc4c(n3)N(COP(=O)(O)O)C(=O)C(C)(C)O4)n2)cc(OC)c1OC	u	x	x	x	131.5%	x
COc1c[nH]c(CN2CCCC(CCc3ccccc3C)C2)cc1=O (stereo not given)	-9.2%	0.3%	-11.0%	-26.1%	-2.5%	i
Cc1noc(C)c1-c1cc2c(cc(C)n2CCN(C)C)c(-c2cccc(O)c2)n1	-9.5%[87.6 µM]	-11.6%[70.6 µM]	u	56.2µM*	-8.1%[87.6 µM]	i
C=C(C=O)[C@]1(O)C[C@@]2(C)C(=CC1=O)C=C[C@H](OC(=O)/C=C/C=C/[C@H](C)CC)[C@@H]2C	8.22µM*	x	x	x	x	x
c1ccc2sc([C@H]3CCN(C4CCC4)C3)nc2c1	-11.1%[87.6 µM]	22.4µM*	-13.3%[230 µM]	u	u	1.58µM*
O=C(CCCc1ccccc1)N1CCC(C2CCNC2)CC1 (stereo not given)	-8.6%[12.5 µM]	1.1%	0.8%	-19.1%	120.4%	35.5µM*
CC1=C[C@@H](CNS(C)(=O)=O)[C@H](C(C)C)C[C@H]1Cc1nc2ccc(F)cc2[nH]1	u	u	u	89.1µM*	u	i
CCC(=O)N1CCc2ccc(OCc3nc(C(=O)NCCOC)co3)cc2C1c1ccc(C)cc1 (stereo not given)	3.2%	0.3%	-27.7%	28.2µM*	-5.1%	i
O=C(NC1CC1)c1cc(-c2ccc(F)cc2)c2nncn2n1	-6.2%[87.6 µM]	x	u	-6.4%[172 µM]	-4.6%[87.6 µM]	x
COc1ccc(C(=O)Nc2cccc(OCc3cc(=O)n4c5c(sc4n3)CCCC5)c2)cc1	-2.2%	x	x	x	3.8%	x
CN(Cc1ccc(F)cc1)c1ccc2ncc(Nc3ccc4c(c3)OCO4)n2n1	-12.4%[87.6 µM]	u	28.2µM*	63.1µM*	u	i
Cc1nc([C@H]2CCN(Cc3ccc(F)cc3F)C[C@H]2NC(=O)C2CCOCC2)n[nH]1	8.6%[12.5 µM]	7.5%	-13.4%	-4.2%	-5.9%	i
Cc1noc(-c2ccc(OC3CN(C(=O)CC4CCCC4)C3)cc2)n1	-0.6%	u	u	31.6µM*	-7.7%	i
Cc1ccc(C2Cn3nnc(C(=O)N4CCC(C(=O)NCC(C)c5ccccc5)CC4)c3CO2)cc1 (stereo not given)	-7.4%	-0.7%	i	-0.6%	67.6%	31.6µM*
Cc1cccc2nc(C(=O)N3CCC4(CC3)CC(c3ccccc3)CN(C)C4)cn12 (stereo not given)	-1.8%	3.1%	-1.9%	u	u	i
O=C(NCCN[S+](=O)([O-])c1cccc(C(F)(F)F)c1)c1ccc(-c2cncnc2)cc1	x	x	-31.4%	89.1µM*	x	x
Cc1ccc(Nc2ccnc(N3CCC(NC(=O)c4ccccc4Cl)CC3)n2)cc1	-16.5%	x	39.8µM*	44.7µM*	12.7%	x
COc1ccc(C(=O)NC2CCN(c3cc(-c4ccc(Cl)cc4)[nH]n3)C2)cc1F (stereo not given)	-26.8%	-7.3%	u	39.8µM*	u	i
SMILES	HEK293 viab	hNpr1 antagonist	3T3 cytotox	HEK293 tox	SNCA expr inhib	Luciferase inh
COCCNc1ncccc1-c1noc([C@@H]2CCCN2Cc2ccccn2)n1	-26.1%[87.6 µM]	3.3%[70.6 µM]	u	22.4µM*	u	i
COc1ccc(Nc2cc(-c3ccccc3OC)nc3c(C)noc23)cc1OC	-10.5%[87.6 µM]	-17.2%[70.6 µM]	20µM*	u	29.7%[87.6 µM]	i
CN(Cc1cccc(C(F)(F)F)c1)C(=O)c1cccc(Cl)c1	-3.8%[87.6 µM]	-5.1%[70.6 µM]	u	100µM*	-10.5%[87.6 µM]	i
COCC(=O)N1CCC(Oc2nccnc2N2CCc3ccccc32)C1 (stereo not given)	8.1%	0.0%	i	-1.1%	133.0%	35.5µM*
O=C(c1ccoc1)N1CCC(N2C(=O)C3(CCCC3)C2c2ccccc2)CC1 (stereo not given)	-0.8%[12.5 µM]	-1.2%	u	u	-25.7%	i
Cc1noc(-c2ccc(OC3CN(C(=O)Nc4ccccc4)C3)cc2)n1	-2.7%	12.6µM*	-46.8%	u	37.0%	u
COc1ccc(-c2cc(N3CCCN(C(=O)c4ccc(C)s4)CC3)n[nH]2)cc1	u	0.0%	u	39.8µM*	8.5%	u
Cc1ccc(-c2ncc(C(=O)N3CCC(Nc4ncccn4)CC3)c(=O)[nH]2)cc1	16.8%	0.3%	0.8%	i	-18.9%	i
COc1ccccc1-c1nccc2c(=O)cc(N3CCOCC3)oc12	-17.6%[87.6 µM]	1.2%[70.6 µM]	25.1µM*	u	22.6%[87.6 µM]	i
O=C1CCC2(CCN(C(=O)C3CCc4ccccc43)CC2)CN1CCO (stereo not given)	8.7%	0.0%	2.6%	4.7%	-3.1%	i
O=C([C@H]1CCCN1C(=O)Cc1cccc(Cl)c1)N1CCC(N2CCOC2=O)CC1	1.6%	x	-7.3%	-17.6%	2.5%	x
Cc1nn(CCO)cc1CN1CCN(C(=O)c2ccoc2)CC(O)C1 (stereo not given)	-2.3%	4.4%	i	-4.6%	-27.4%	i
COc1cccc(CNC(=O)Cn2c(-c3cccc(Cl)c3)nc(C)c(CCO)c2=O)c1	-12.0%	3.8%	u	22.4µM*	-15.3%	i
CN(C(=O)C1CC1)C1CCCc2ccccc21 (stereo not given)	6.3%[87.6 µM]	0.0%[70.6 µM]	u	u	-0.6%[87.6 µM]	i
